# Screens deposited in PubChem BioAssay by several laboratories.
# This is a sample that favours compounds with a hit; in the whole collection about 5.2% have one here.
# PostGolgi ctrl = growth inhibition of yeast control strain, primary screen, counter-screen for post-Golgi transport modulator project; efflux-deficient yeast background strain, growth absorbance A615, 16 h; inhibition, % at 10 µM; 98,000 tested, 5% active
# EphB4 antag = EphB4-ephrin-B2 interaction antagonists, primary screen, biochemical, TNYL-RAW peptide probe, fluorescence polarization. Ephrin type-B receptor 4 (Homo sapiens), P54760. EphB4 LBD / TNYL-RAW-Alexa532 peptide. inhibition, % at 7 µM. 97,000 tested, 0.15% active. AID 720, 2007;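 active = inhibition above the screen-wide mean inhibition plus 3 SD, cut at about 15% in these data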;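 also: 0% = DMSO wells and 100% = excess unlabeled TNYL-RAW peptide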
# Target sequence (P54760 whole entry, looked up, the tested form may be a part): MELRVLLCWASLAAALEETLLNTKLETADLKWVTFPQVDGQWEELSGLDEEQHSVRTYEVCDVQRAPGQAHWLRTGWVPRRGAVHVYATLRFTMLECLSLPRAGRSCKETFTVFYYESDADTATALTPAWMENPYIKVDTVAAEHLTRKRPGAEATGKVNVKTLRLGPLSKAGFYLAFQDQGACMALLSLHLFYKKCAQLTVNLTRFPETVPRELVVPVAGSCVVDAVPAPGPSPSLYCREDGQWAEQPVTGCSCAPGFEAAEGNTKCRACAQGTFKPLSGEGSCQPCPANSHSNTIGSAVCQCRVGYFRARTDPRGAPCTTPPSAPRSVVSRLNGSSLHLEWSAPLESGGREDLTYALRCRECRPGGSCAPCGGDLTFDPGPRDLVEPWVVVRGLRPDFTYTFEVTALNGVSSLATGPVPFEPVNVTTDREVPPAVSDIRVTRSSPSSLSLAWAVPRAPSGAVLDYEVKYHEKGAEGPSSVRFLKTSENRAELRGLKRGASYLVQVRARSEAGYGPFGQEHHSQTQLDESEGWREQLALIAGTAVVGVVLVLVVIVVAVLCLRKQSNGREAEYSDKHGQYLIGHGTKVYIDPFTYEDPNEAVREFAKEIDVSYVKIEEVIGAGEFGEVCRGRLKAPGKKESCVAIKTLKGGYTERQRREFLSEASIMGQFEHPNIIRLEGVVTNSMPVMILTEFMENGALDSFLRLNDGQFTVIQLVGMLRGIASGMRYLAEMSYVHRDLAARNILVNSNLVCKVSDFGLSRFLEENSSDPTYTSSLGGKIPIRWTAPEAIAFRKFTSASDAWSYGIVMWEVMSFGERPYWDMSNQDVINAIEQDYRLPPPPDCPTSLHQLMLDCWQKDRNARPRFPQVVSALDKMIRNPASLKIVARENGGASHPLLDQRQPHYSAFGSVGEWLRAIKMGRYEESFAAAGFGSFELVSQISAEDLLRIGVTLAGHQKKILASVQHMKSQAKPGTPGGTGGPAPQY
# Calb biofilm kill = clotrimazole potentiators killing Candida biofilms, primary screen, with clotrimazole, Alamar Blue | 85,000 tested, 0.14% active | inhibition, % at 6 µM | AID 834, 2007 | C. albicans biofilm + clotrimazole;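 active = inhibition above 20%; inactive = inhibition below 20%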;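 also: preformed 24 hr biofilms exposed to compound for 48 hr; 0% = biofilm without compound and 100% = blank killed by clotrimazole plus chlorhexidine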
# PostGolgi yeast = phenotypic screen on post-Golgi transport, primary screen | post-Golgi transport phenotypic cell assay | inhibition, % at 10 µM | 98,000 tested, 0.9% active;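 also: yeast cells grown in 1536-well plates; yeast grown about 18 h at 30C before absorbance read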
# Starred values were filed as active, the others as inactive; · = no result shown. Rule as the data show it, unless noted: active = inhibition above about 30%; inactive = the rest.
SMILES,PostGolgi ctrl,EphB4 antag,Calb biofilm kill,PostGolgi yeast
O=S(=O)(Cc1ccccc1Cl)N1CCN(Cc2ccc3c(c2)OCO3)CC1,35*,7,·,89*
CC1=C(C(=O)OC(C)C)C(c2ccncc2)n2ncnc2N1 (stereo not drawn),-6,-5,4,11
Cc1ccc(NC(=O)CSc2nnc(C3CCCCC3)n2N)cc1F,2,7,-7,31*
COc1ccc(O)c(-c2cc(-c3cccc(Br)c3)n[nH]2)c1,74*,4,3,93*
Cc1ccc(C(=O)CC(=O)c2cc(Cl)ccc2O)cc1,33*,-7,9,4
Brc1ccccc1-c1nnc(COc2cccc3cccnc23)o1,33*,7,1,9
C=CCc1c(C)nc(SC)nc1Nc1ccc(C(=O)O)cc1,8,5,2,23
Cc1cccc(-c2noc(CN(C(=O)c3ccc(Br)o3)C(C)C)n2)c1,33*,2,-4,-2
COc1cccc(/C(C#N)=C/c2c(-c3ccc(Cl)cc3)nc3c(C)cccn23)c1,49*,7,·,7
CN(c1ccccc1)c1nc(-n2ccnc2)nc(-n2ccnc2)n1,55*,-5,5,48*
NS(=O)(=O)c1ccc(N2N=C(c3ccc(Br)cc3)CC2c2ccc(F)cc2)cc1 (stereo not drawn),86*,-1,·,16
O=C(CN1C(=O)COc2ccccc21)N(Cc1cccnc1)Cc1ccccc1F,-1,1,-3,-3
CCn1c2ccccc2c2cc(/C=N/n3cn[nH]c3=S)ccc21,43*,0,9,4
O=C(N/C=C/c1ccccc1)Nc1ccc(Cl)cc1,3,-1,·,1
CCOC(=O)c1nnn(-c2nonc2N)c1CSc1ccccc1,11,1,-1,-6
CCN(CC)S(=O)(=O)c1ccc(S(=O)(=O)N(CC(=O)Nc2ccccc2)Cc2ccco2)cc1,·,2,4,·
Cc1ccc(OCCNC(=O)Cn2cnc3c(=O)n(C)c(=O)n(C)c32)cc1C,·,0,7,·
CCCn1c(-c2ccccc2)nc2c(=O)n(C)c(=O)[nH]c21,36*,-7,5,3
O=P(OC1CCCCC1)(OC1CCCCC1)C(O)c1ccc(Cl)cc1Cl (stereo not drawn),9,4,7,-4
O=C(NCCC1=CCCCC1)C(c1ccccc1)c1ccccc1,14,6,·,2
COc1ccc(CC(=O)N2CCN(c3ccc(C4=NNC(=O)CC4C)cc3)CC2)cc1 (stereo not drawn),17,0,·,-3
Oc1c(Cl)cc(Cl)cc1CNc1ccc(Br)cn1,11,-5,8,5
O=C1c2ccccc2C(=O)C1c1ccnc2ccccc12,·,4,6,·
COc1ccc(-c2nnc(Sc3nc4ccccc4o3)c3ccccc23)cc1,46*,1,·,-2
Cc1nc2ccccc2c2oc(C(=O)NCC3COc4ccccc4O3)cc12 (stereo not drawn),42*,·,4,5
SMILES,PostGolgi ctrl,EphB4 antag,Calb biofilm kill,PostGolgi yeast
CN(Cc1ccccc1)C(=O)Cn1c(=O)oc2cc(S(=O)(=O)N3CCCC3)ccc21,35*,11,11,1
O=C(NC(=O)N1CCN(c2ccccc2F)CC1)c1ccccc1,15,-1,1,3
CN(C1CCCCC1)S(=O)(=O)c1ccc(NC(=O)c2ccc(Br)o2)cc1,35*,6,6,-7
COc1ccc(-c2nc(-n3c(C)c(C(C)=O)c(C(C)=O)c3C)sc2C)cc1,24,8,-6,-2
O=C(Nc1ccccc1C(=O)OCC(=O)N1CCc2ccccc2C1)c1ccco1,32*,11,0,1
CCOC(=O)CC(N)c1ccc2c(c1)OCO2 (stereo not drawn),9,-8,7,5
CC1CCCCC1NC(=O)CSc1nnnn1-c1ccccc1 (stereo not drawn),-2,-1,8,38*
CC(C)N(Cc1nc(-c2ccccc2)no1)C(=O)Cc1ccccc1,29,-1,1,-8
CCOC(=O)C1=C(CNCc2ccccc2Cl)NC(=O)NC1c1ccc2c(c1)OCO2 (stereo not drawn),39*,-5,4,-7
CC(C)(C)OC(=O)N[C@@H](Cc1ccccc1)c1nnc(S(=O)(=O)Cc2cccc(F)c2)o1,22,-1,9,18
C=CCNC(=S)NNC(=O)c1ccc(OCCCC)cc1,·,2,3,·
C=CCNC(=O)c1ccccc1Cl,-5,0,·,-7
O=C(NCc1ccco1)c1ccc(CS(=O)(=O)c2cccc(C(F)(F)F)c2)o1,4,-3,·,0
CC(Sc1nnc(N)s1)c1ccccc1Cl (stereo not drawn),3,-4,7,0
CN1/C(=C/C2CC(=O)NC2=O)C(C)(C)c2ccccc21 (stereo not drawn),0,8,3,45*
COc1cccc(C(=O)Nc2ccc(N(C)C)cc2)c1OC,7,-1,2,0
CCCCS(=O)CC(COc1ccc(Cl)cc1)OC(=O)c1ccccc1 (stereo not drawn),42*,-2,6,-4
CC(=O)N1CCC(N(CCCOC(C)C)C(=O)Nc2ccc(Cl)cc2)CC1,·,7,13,·
Cc1ccc(CNC(=O)CSc2c3c(nc4cc(Cl)ccc24)CCCC3)o1,9,3,1,13
CCOc1ccc(S(=O)(=O)N2CCCC2)cc1,-9,3,0,-13
Fc1ccccc1N1CCN(C(c2cccs2)c2nnnn2CCc2ccccc2)CC1 (stereo not drawn),-4,-1,3,9
CN(C)c1ccnc2sc(C(=O)NCc3ccccc3)c(N)c12,63*,2,10,13
CN(C)S(=O)(=O)Oc1cccc(C(=O)Nc2cccc(Cl)c2)c1,5,1,·,13
CCN(CC)S(=O)(=O)c1cccc(C(=O)Nc2cccnc2)c1,8,3,6,-1
O=C(O)CCC(=O)CCC(=O)c1ccccc1,30,6,6,-16
SMILES,PostGolgi ctrl,EphB4 antag,Calb biofilm kill,PostGolgi yeast
C=CCN(C(=O)c1cccc(S(=O)(=O)N2CCN(C)CC2)c1)c1nc(-c2ccccc2)cs1,22,-2,·,35*
NC(=S)N/N=C/c1ccc(-c2ccc(Cl)c(Cl)c2)o1,81*,6,0,67*
O=C(CC(=O)c1ccccc1O)c1ccc(F)cc1,58*,4,·,8
Cc1onc(-c2ccccc2)c1C(=O)Nc1cccc(OC(C)C)c1,33*,2,·,1
CCOC(=O)c1c(CN2CCN(c3ccccc3)CC2)oc2ccc(O)cc12,32*,·,-2,-2
CN(Cc1ccccc1)c1nc2c(c(=O)[nH]c(=O)n2C)n1C,·,3,1,·
Cn1ncc(C#N)c1NC(=O)c1cc(-c2ccccc2Cl)on1,30*,3,4,-5
CCOc1ccccc1C(=O)Nc1cccc(-c2nnc(-c3ccccc3)o2)c1,31*,-4,6,10
CCCN1C2=NCCCN2c2ccccc21,38*,-4,7,6
Cc1ccc(C(C)NC(=O)/C(C#N)=C\c2c(C)[nH]c3ccccc23)cc1 (stereo not drawn),59*,0,·,-2
